# Data reported in PMC7862700, “An all-to-all approach to the identification of sequence-specific readers for epigenetic DNA modifications on cytosine”.
# Tests used:
# Assay in all cases: DAPPL (digital affinity profiling via proximity ligation, sequencing); 10 mM Tris-HCl pH 7.5, 50 mM NaCl, 1 mM DTT, 4% glycerol, room temperature, 30 min; GST-TFs on glutathione beads, 16-mer random dsDNA library, 0.1% formaldehyde crosslink after washing; high values mean tight binding
# Details in all cases: protein: recombinant; tags: N-terminal GST; dsDNA, one strand shown
# FLI1 = target: T1, FLI1 (Homo sapiens, UniProt Q01543 1-452)
# T1 sequence: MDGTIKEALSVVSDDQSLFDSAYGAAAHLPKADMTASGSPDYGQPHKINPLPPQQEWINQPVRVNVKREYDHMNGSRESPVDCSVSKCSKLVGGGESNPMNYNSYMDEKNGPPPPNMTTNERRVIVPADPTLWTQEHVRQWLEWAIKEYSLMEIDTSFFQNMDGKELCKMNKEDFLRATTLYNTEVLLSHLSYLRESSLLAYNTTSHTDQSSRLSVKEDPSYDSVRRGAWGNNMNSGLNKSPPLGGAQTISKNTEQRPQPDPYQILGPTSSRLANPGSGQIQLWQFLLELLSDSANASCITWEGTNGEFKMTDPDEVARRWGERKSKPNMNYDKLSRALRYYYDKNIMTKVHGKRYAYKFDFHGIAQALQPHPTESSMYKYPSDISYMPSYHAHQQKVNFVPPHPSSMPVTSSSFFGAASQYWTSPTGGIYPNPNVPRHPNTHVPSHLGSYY
# How it was run: (§1)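 A tag-only sample was pooled with DNA-barcoded human transcription factors that had been expressed in yeast as GST fusions and captured on glutathione beads. The pools were incubated for 30 min at room temperature with 200 nmole of a random double-stranded 16-mer DNA library in Tris/NaCl/DTT/glycerol buffer, then washed, crosslinked with 0.1% formaldehyde, proximity-ligated (BsaI/T4 ligase, 1 h, 37 °C), PCR-amplified and sequenced on an Illumina NextSeq500. Binding signal is each hexamer's read frequency for a factor divided by its frequency for the tag-only sample.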
# ELK1 = target: T2, ELK1 (Homo sapiens, UniProt P19419 1-428)
# T2 sequence: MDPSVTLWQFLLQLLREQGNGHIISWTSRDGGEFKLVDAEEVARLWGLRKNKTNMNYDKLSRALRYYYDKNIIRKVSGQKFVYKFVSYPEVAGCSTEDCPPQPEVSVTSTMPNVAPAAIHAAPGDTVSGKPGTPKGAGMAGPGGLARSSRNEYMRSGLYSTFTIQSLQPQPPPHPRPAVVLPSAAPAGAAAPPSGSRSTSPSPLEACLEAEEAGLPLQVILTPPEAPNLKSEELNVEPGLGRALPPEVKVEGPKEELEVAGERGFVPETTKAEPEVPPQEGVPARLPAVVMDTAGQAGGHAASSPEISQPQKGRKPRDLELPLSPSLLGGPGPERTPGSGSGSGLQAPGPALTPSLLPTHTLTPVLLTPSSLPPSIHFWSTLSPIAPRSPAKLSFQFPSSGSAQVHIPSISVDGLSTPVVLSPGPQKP
# How it was run: as §1
# GABPA = target: T3, GABPA (Homo sapiens, UniProt Q06546 1-454)
# T3 sequence: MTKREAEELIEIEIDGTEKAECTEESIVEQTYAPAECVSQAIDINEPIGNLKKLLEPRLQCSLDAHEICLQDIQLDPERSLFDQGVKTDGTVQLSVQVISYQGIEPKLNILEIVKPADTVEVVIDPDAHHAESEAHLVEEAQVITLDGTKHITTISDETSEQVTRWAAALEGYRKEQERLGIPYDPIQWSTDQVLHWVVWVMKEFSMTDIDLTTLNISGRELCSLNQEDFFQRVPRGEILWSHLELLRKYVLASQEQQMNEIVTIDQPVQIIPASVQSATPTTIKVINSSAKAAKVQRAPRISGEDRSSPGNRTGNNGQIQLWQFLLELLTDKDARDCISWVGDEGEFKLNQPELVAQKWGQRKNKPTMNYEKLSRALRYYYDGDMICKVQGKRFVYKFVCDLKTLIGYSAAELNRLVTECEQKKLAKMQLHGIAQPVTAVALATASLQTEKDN
# How it was run: as §1
# ERG = target: T4, ERG (Homo sapiens, UniProt P11308 1-479)
# T4 sequence: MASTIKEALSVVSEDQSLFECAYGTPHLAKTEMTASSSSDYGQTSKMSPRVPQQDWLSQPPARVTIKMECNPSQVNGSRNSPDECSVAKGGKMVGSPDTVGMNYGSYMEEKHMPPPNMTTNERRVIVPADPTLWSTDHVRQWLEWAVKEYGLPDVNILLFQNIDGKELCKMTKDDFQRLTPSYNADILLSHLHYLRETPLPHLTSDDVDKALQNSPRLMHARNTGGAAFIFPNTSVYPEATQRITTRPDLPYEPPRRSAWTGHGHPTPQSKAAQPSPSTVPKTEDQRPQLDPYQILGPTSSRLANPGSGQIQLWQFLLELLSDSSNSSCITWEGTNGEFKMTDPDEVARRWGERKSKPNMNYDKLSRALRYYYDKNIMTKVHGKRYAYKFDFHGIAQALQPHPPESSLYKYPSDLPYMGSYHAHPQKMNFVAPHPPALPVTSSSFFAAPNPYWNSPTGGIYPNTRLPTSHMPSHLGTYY
# How it was run: as §1
# ELF1 = ELF1 (Homo sapiens, UniProt P32519 1-619)
# How it was run: as §1
# EHF = target: T5, EHF (Homo sapiens, UniProt Q9NZC4 1-300)
# T5 sequence: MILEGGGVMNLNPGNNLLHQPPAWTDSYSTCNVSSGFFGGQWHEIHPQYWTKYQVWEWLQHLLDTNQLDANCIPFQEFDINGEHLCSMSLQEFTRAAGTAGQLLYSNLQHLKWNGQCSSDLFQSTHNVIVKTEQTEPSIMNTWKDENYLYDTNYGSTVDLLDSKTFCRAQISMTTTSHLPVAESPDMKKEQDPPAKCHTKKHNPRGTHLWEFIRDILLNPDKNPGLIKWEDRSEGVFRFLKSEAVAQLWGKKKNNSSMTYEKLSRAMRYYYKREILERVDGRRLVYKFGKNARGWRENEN
# How it was run: as §1
# SPI1 = SPI1 (Homo sapiens, UniProt P17947 1-270)
# How it was run: as §1
# SPIB = SPIB (Homo sapiens, UniProt Q01892 1-262)
# How it was run: as §1
# ELK3 = target: T6, ELK3 (Homo sapiens, UniProt P41970 1-407)
# T6 sequence: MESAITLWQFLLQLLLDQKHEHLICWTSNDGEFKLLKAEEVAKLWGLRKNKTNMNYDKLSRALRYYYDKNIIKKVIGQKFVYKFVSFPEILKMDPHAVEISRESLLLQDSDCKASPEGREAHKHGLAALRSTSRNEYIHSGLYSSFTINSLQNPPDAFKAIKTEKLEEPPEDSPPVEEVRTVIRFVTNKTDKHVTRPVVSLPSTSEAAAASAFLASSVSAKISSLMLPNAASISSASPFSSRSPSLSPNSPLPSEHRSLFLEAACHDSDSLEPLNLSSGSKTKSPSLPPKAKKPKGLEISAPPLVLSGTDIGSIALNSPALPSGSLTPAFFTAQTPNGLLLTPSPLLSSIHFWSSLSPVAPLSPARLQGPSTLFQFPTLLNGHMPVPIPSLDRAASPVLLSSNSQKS
# How it was run: as §1
# Chain of ELF1 (P32519 whole entry): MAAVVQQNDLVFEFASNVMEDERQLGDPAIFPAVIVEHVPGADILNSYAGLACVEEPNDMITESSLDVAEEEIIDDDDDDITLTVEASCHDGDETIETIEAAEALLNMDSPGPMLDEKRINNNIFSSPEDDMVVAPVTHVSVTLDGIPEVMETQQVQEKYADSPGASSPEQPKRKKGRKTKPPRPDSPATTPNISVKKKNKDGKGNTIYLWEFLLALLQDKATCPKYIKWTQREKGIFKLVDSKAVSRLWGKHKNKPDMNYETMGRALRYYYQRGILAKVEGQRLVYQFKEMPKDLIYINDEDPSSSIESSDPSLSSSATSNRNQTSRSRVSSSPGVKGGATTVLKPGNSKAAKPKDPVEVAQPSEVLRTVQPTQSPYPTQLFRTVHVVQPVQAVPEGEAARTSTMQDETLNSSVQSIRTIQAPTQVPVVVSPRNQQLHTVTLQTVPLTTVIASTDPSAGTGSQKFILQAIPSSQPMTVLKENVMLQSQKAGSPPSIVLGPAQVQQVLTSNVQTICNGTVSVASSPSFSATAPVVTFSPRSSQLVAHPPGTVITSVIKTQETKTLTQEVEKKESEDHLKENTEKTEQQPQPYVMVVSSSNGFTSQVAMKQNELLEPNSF
# Chain of SPIB (Q01892 whole entry): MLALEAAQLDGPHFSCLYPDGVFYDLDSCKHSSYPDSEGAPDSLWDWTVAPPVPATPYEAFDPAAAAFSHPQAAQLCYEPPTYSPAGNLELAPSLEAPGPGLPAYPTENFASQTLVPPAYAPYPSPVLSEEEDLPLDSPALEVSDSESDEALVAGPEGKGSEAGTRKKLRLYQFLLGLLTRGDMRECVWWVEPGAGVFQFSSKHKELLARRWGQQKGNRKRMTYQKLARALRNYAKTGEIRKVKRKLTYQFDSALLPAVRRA
sequence,measurement,setting,value
CTTACC,binding signal,FLI1,"1.21 fold enrichment (6-mer frequency, TF over GST control)"
same,binding signal,ELK1,"1.22 fold enrichment (6-mer frequency, TF over GST control)"
same,binding signal,GABPA,"1.26 fold enrichment (6-mer frequency, TF over GST control)"
same,binding signal,ERG,"1.24 fold enrichment (6-mer frequency, TF over GST control)"
same,binding signal,ELF1,"1.24 fold enrichment (6-mer frequency, TF over GST control)"
same,binding signal,EHF,"1.17 fold enrichment (6-mer frequency, TF over GST control)"
same,binding signal,SPI1,"1.34 fold enrichment (6-mer frequency, TF over GST control)"
same,binding signal,SPIB,"1.32 fold enrichment (6-mer frequency, TF over GST control)"
same,binding signal,ELK3,"1.26 fold enrichment (6-mer frequency, TF over GST control)"
